The values that follow come from PubChem BioAssay AID1851 (National Center for Advancing Translational Sciences (NCATS), 2009).

Molecules are shown by their SMILES. Hit rate of the full screen: of about 16,000 compounds, about 4,000 (25%) were called active. Inconclusive results (about 26%) are left out. Only a sample is shown. Unmarked numbers belong to inactive results. The call rests on the fitted dose curve; in most records, active means well fitted curve in the direction sought with a large enough effect; inconclusive means small, poorly fitted or top-dose-only effect, or effect the other way; inactive means no such curve, though single readings can be large or run the other way.
On the % scale 0 is the no-effect control and ±100 the full control effect.

Sequence of Cytochrome P450 2C9 (Homo sapiens) (P11712 whole entry, looked up): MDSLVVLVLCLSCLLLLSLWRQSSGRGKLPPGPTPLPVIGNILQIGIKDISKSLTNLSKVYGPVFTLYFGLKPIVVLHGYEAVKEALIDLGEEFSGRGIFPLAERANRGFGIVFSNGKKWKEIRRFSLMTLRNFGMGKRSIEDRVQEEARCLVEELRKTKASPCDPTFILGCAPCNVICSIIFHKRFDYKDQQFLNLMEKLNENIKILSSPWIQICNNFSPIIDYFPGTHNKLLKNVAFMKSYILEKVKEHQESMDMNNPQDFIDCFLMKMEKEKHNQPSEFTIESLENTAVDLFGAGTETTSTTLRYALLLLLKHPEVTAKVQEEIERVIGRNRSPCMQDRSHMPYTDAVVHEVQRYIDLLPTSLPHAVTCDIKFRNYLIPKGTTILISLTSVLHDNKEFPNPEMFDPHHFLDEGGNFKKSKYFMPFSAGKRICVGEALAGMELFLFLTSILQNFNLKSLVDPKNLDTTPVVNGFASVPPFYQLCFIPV

The assay has as its target Cytochrome P450 2C9 (Homo sapiens) (UniProt P11712). As to the kind of experiment: Cytochrome panel assay with activity outcomes. The note with it: recombinant CYP, pro-luciferin dealkylation, luminescence, p450-cyp2c9; series mostly up to 57.1 µM.
As for `CCCCCCCCCCCCCCC/C=C\[C@H](O)[C@@H](NC(=O)CCCCCCCCCCCCC)OC` (tested in a mixture with another compound), the AC50 (in general, the concentration at which the activity in the assay is half-maximal) is “inactive”.
As for `COC(=O)N1CCC2(CC1)CN(C(=O)Nc1ccccc1)C2`, the AC50 result is “inactive”.
For `Cc1nnc(NC(=O)CSc2ncnc3c2cnn3-c2ccccc2C)s1`, the AC50 result is “inactive”.
Consider `COc1cc(CC(=O)O)ccc1O`, for which the AC50 result is “inactive”.
In the case of `COc1ccc(N(CC(=O)NCc2cccc(OC)c2)S(=O)(=O)c2c(C)noc2C)cc1`, the AC50 was 7.94 µM (active).
Turning to `CN=C(NC#N)Nc1ccc(C2=NNC(=O)C[C@@H]2C)cc1`, the AC50 entry is “inactive”.
The same measure, in the same setting: under `O=C(NC[C@@H](O)CO)c1c(I)c(C(=O)NC[C@@H](O)CO)c(I)c(N(CCO)C(=O)CO)c1I` stands “inactive”; under `Oc1ccccc1-c1nnc(-c2ccc(C(F)(F)F)cc2)o1`, “inactive”; under `COc1cccc(Cn2c(=O)c(CCc3ccccc3)nc3cnc(OC)nc32)c1`, 6.31 µM (active).
Consider `Cc1ccc(-n2nnnc2-c2cnc3ccc(Cl)cc3c2-c2ccccc2)cc1`, for which the AC50 is 8.91 µM (active).
Take `Cc1ccc(C(=O)CNc2nc3c(c(=O)[nH]c(=O)n3C)n2Cc2ccccc2)cc1`: the concentration at half-maximal activity (AC50) is 0.891 µM (active).
Take `CC(=O)COc1ccc2c(C)c(C)c(=O)oc2c1`: the AC50 is 22.4 µM (active).
On the same count and under the same terms, next, `CNC(=O)NC(=O)CSc1nnc(-c2ccco2)n1Cc1ccccc1`: “inactive”; `N#Cc1c(-c2ccc(Cl)cc2)nc2n(c1=O)CCCS2`: 12.6 µM (active); `O=C(/C=C/c1ccc(Cl)cc1)NCCN1CCOCC1`: “inactive”.
Take `C[N+]1(C)CCO[C@](O)(c2ccccc2)C1`: the activity, negative = inhibition was 3.31% [at 11.4 µM].
Consider `COc1cccc(Nc2ncc3nc(-c4cccs4)c(=O)n(Cc4cccs4)c3n2)c1`, for which the AC50 entry was “inactive”.
For the compound `COc1cc(Br)c(C(C)NC(=O)c2cccc(Br)c2)cc1OC` (stereo not given), the AC50 was 2.82 µM (active).
For `Cc1cc(NC(=O)c2cc(C(C)C)on2)no1`, the AC50 result is “inactive”.
`CCOc1ccc(CC(=O)C2C(=O)CCCC2=O)cc1OCC`: the AC50 is 7.08 µM (active).
With `COc1ccc(CN[C@H](C)C(=O)O)cc1`, the activity, negative = inhibition is 12.3% [at 11.4 µM].
Consider `O=P(Cc1cc[n+]([O-])cc1)(c1ccccc1)c1ccccc1`, for which the AC50 result was “inactive”.
For `COC(=O)CCC(=O)NNC(=O)c1ccc(Br)cc1`, the AC50 entry is “inactive”.
Turning to `CC(=O)OCC1=C(C(=O)O)N2C(=O)[C@@H](NC(=O)CSc3ccncc3)[C@@H]2SC1`, the AC50 result is “inactive”.
For `CO[C@@H]1COC(=O)[C@@H](CCSC)NC(=O)C/C=C\[C@@H](C)COC(=O)CCC[C@H]1C`, the activity, negative = inhibition is -5.5% [at 11.4 µM].
For the compound `COc1ccc2[nH]c(=O)c(NC(N)=S)nc2c1`, the AC50 result was “inactive”.
With `CC(C)n1cc(/C=C2/SC(=O)N(CC(=O)Nc3ccc4c(c3)OCO4)C2=O)c2ccccc21`, the AC50 was 3.98 µM (active).
Regarding `COc1ccc(CCNc2cc(-c3ccccc3)nc3ncnn23)cc1`, the AC50 is 5.62 µM (active).
For `Cn1c(=O)c(-c2ccc(Cl)cc2)nc2cnc(OCc3ccccc3)nc21`, the AC50 entry is “inactive”.
Regarding `CCCS(=O)(=O)N1CCCC(C(=O)NCCN(C)Cc2ccccc2)C1` (stereo not given), the AC50 result was “inactive”.
For `Cc1nc(NS(=O)(=O)c2ccc(Br)cc2)c2c3c(sc2n1)CCC3`, the AC50 was 0.224 µM (active).
Consider `COc1ccc(CNc2ncnc3ccc(-c4c(C)noc4C)cc23)c(OC)c1`, for which the activity, negative = inhibition is -23.3% [at 2.29 µM].
For the compound `CO[C@@H]1COC(=O)CC=C[C@@H](C)[C@@H]2C=C[C@H](O)[C@@H](COC(=O)C/C=C\[C@H]1C)O2`, the activity, negative = inhibition is 10.7% [at 11.4 µM].
On to `CC1(C)O[C@@H]2C[C@H]3[C@H]4C[C@H](F)C5=CC(=O)CC[C@]5(C)[C@@H]4[C@H](O)C[C@]3(C)[C@]2(C(=O)CO)O1`, for which the AC50 result was “inactive”.
`CCOC(=O)c1ccccc1NC(=O)CSc1cccc[n+]1[O-]`: the AC50 entry is “inactive”.
Still for that read-out and setting: next, `CC1CCCC(n2c(=S)[nH]c3ccccc3c2=O)C1C` (stereo not given): 3.55 µM (active).
With `O=C(O)[C@@H]1CCCNC1`, the AC50 result is “inactive”.
`CCOC(=O)c1ccc(NC(=O)C2(c3ccc(OC)cc3)CCOCC2)cc1`: the AC50 was 5.62 µM (active).
Regarding `COc1cccc(/C=N/NC(=O)C(=O)NCc2cccnc2)c1`, the half-maximal activity concentration (AC50) is 22.4 µM (active).
With `COc1c(N2CCN(C(=S)Nc3ccc(F)cc3)C(C)C2)c(F)cc2c(=O)c(C(=O)O)cn(C3CC3)c12` (stereo not given), the AC50 entry was “inactive”.
In the case of `O=[N+]([O-])c1ccc2c(c1)Cc1cc(N=Cc3ccc4c(c3)OCO4)ccc1-2`, the activity, negative = inhibition is -3.27% [at 11.4 µM].
For `O=C(c1cc(C(F)(F)F)cc(C(F)(F)F)c1)N1CCC[C@@]2(CCN(Cc3ccccc3)C2)C1`, the AC50 result was “inactive”.
Still for that read-out and setting: next, `CCc1cccc(C)c1NC(=O)CSc1nc2ccc(N3C(=O)c4ccccc4C3=O)cc2s1`: 3.55 µM (active).
For the compound `c1ccc(CN(CC2=NCCN2)c2ccccc2)cc1`, the AC50 result was “inactive”.
As to `CN1CCN(c2ncc3ncc(=O)n(Cc4ccc(F)cc4)c3n2)CC1`, the AC50 result is “inactive”.
Still for that read-out and setting: under `O=C(c1cnc(N2CCN(c3ncccn3)CC2)c2ccccc12)N1CCN(c2ncccn2)CC1` stands 6.31 µM (active); under `COC(=O)N1CCC2(CCN(C(=O)Nc3cccc(F)c3)CC2)CC1`, “inactive”; under `O=c1c(-c2ccccc2)nc2cncnc2n1-c1ccccc1`, 15.8 µM (active).
`COc1cccc(Cn2c(=O)c(-c3ccc(Cl)cc3)nc3cnc(N4CCN(C)CC4)nc32)c1`: the AC50 result was “inactive”.
For `O=C(NCc1cccnc1)[C@@H]1[C@@H](C(=O)O)[C@H]2CC[C@@H]1O2`, the activity, negative = inhibition is -5.99% [at 11.4 µM].
Take `Clc1ccc(Sc2ccc(/C=N/n3cnnc3)o2)cc1`: the AC50 was 7.94 µM (active).
In the case of `O=C(Nc1nnc(-c2ccc(Cl)cc2)o1)Nc1ccccc1Cl`, the AC50 result is “inactive”.
The same measure, in the same setting: next, `COc1ccc(C(=O)NC(CO)c2nnc(SCc3ccc(Cl)c(Cl)c3)n2C)cc1` (stereo not given): 14.1 µM (active); `NC(=O)CN1CCOCCOCCOCCOCCOCC1`: “inactive”.
With `CCOC(=O)C1CCCN(C(=O)C2CCN(S(=O)(=O)N3CCC4(CC3)OCCO4)CC2)C1` (stereo not given), the AC50 result is “inactive”.
Still for that read-out and setting: under `CN1CCc2c(sc3c2c(=O)n(-c2ccccc2)c2nncn32)C1` stands “inactive”; under `Cc1ccc(Nc2nc(Cl)nc(N(C)C#N)n2)cc1`, 15.8 µM (active); under `O=C(NCCCN1CCCCCC1)[C@@H](c1ccccc1)C1CCCCC1`, “inactive”.
Take `C/C(CC/C(C)=N/O)=N/O`: the activity, negative = inhibition is -9.93% [at 11.4 µM].
Turning to `O=C(N/N=C/c1ccc(Cl)cc1Cl)Nc1ccccc1`, the AC50 result was “inactive”.
`O=C(CC1C(=O)N(c2ccc(Cl)cc2)C(=S)N1CCc1ccncc1)Nc1ccc(F)cc1` (stereo not given): the AC50 is 0.0631 µM (active).
In the case of `CCCSc1nnc2n(N)c(=O)c3ccccc3n12`, the AC50 result was “inactive”.
With `CCN(CC)CCOC(=O)C1(c2ccc([N+](=O)[O-])cc2)CCCC1`, the AC50 result is “inactive”.
Regarding `CN[C@H]1[C@@H](O[C@@H]2[C@H](O[C@@H]3[C@@H](O)[C@@H](O)[C@@H](N=C(N)N)[C@@H](O)[C@@H]3N=C(N)N)O[C@H](C)[C@@]2(O)C=O)O[C@@H](CO)[C@@H](O)[C@H]1O`, the activity, negative = inhibition is 3.44% [at 25.6 µM].
Same read-out and setting: under `C[n+]1ccccc1/C=N\O` stands 2.77% [at 25.6 µM].
For the compound `COc1ccccc1-c1cc(NCc2cccnc2)ncn1`, the activity, negative = inhibition was -17.3% [at 2.29 µM].
As to `FC(F)(F)c1cc(CN2CC3(CCNCC3)C2)cc(C(F)(F)F)c1`, the AC50 result is “inactive”.
As for `COc1ccc(O[C@H]2C=C[C@@H](c3ccccc3)O[C@@H]2CO/N=C\[C@@H](C)[C@H](OCc2ccccc2)C(C)C)cc1`, the activity, negative = inhibition is -24.2% [at 11.4 µM].
Take `C#CCN(C)CCCOc1ccc(Cl)cc1Cl`: the AC50 entry is “inactive”.
For `CN(CC(=O)N1CCN(c2ccccc2)CC1)S(=O)(=O)c1cnc[nH]1`, the concentration at half-maximal activity (AC50) was 0.0708 µM (active).
In the case of `O=C(c1cc(C(F)(F)F)cc(C(F)(F)F)c1)N1CCC2(CC1)CCN(c1ccncc1)CC2`, the AC50 entry was “inactive”.
Regarding `COc1ccc(N2CC(C(=O)OCC(=O)c3cccc(OC)c3)CC2=O)cc1` (stereo not given), the concentration at half-maximal activity (AC50) is 17.8 µM (active).
The same measure, in the same setting: under `CNc1ncnc2c1ncn2[C@@H]1O[C@@H](CO)[C@H](O)[C@@H]1O` stands “inactive”; under `COCCn1c(=O)c(-c2cn(C)c3ccccc23)nc2cnc(N3CCNCC3)nc21`, “inactive”; under `O=C(c1csnn1)N1CCC[C@@]2(CCN(Cc3nccs3)C2)C1`, “inactive”.
Turning to `COC(=O)c1cc(OC)c(OC)cc1NC(=S)N1CCCCC1`, the AC50 result is “inactive”.
On to `CS(=O)(=O)Nc1cccc(-c2ccc3ncnc(NCc4cccnc4)c3c2)c1`, for which the activity, negative = inhibition is -11.8% [at 2.29 µM].
Regarding `CN1CCN(c2ccc([N+](=O)[O-])cc2NC(=O)c2ccccc2Cl)CC1`, the AC50 result is “inactive”.
Consider `CCOC(=O)c1[nH]c(COC(=O)CCOc2ccccc2OC)c(C(=O)OCC)c1C`, for which the AC50 is 4.47 µM (active).
In the case of `Cc1nc2nc(SCC(=O)NCc3ccco3)nn2c(C)c1Cc1c(F)cccc1Cl`, the AC50 is 0.708 µM (active).
On to `Oc1ccc(CNCc2ccccc2)c2cccnc12`, for which the activity, negative = inhibition is -9.84% [at 11.4 µM].
The same measure, in the same setting: under `NNC(=O)c1ccncc1` stands -14.5% [at 25.6 µM]; under `Cc1noc(C)c1-c1nccc(N2CCOCC2)n1`, 7.39% [at 2.29 µM].
With `CN(C(=O)COc1cccc(Br)c1)C1CCS(=O)(=O)C1` (stereo not given), the AC50 result was “inactive”.
For the compound `CCCCNC(=O)C1CCN(Cc2ccccn2)CC1`, the AC50 result was “inactive”.
Still for that read-out and setting: next, `O=C(Nc1cccc(F)c1)N1CCC2(CCNCC2)CC1`: “inactive”; `Cc1cccc(NC(=O)Cn2c(=O)oc3ccccc32)c1`: “inactive”; `O=c1nc2ccccc2c2n1C[C@H](CN1CCN(c3ccccc3)CC1)N2`: “inactive”.
As to `Cc1ccccc1-n1c(=O)cc(N2CC(C)OC(C)C2)[nH]c1=O` (stereo not given), the AC50 entry is “inactive”.
As for `CN1CCN(c2ncnc3ccc(-c4ccccc4C#N)cc23)CC1`, the activity, negative = inhibition is 2.98% [at 2.29 µM].
`COc1cc(N[C@@H](C)CCCN)c2ncccc2c1`: the activity, negative = inhibition is -33.6% [at 25.6 µM].
For the compound `O=C(CSCc1ccccc1Cl)NN1C(=O)c2ccccc2C1=O`, the AC50 is 3.98 µM (active).
Still for that read-out and setting: under `CN1CCN(c2ncc3nc(-c4ccc(F)cc4)c(=O)n(C4CC4)c3n2)CC1` stands 12.6 µM (active).
For `O=C(c1cc(C(F)(F)F)cc(C(F)(F)F)c1)N1CCC2(CC1)CN(Cc1ccccc1)C2`, the AC50 result was “inactive”.
For the compound `CNc1cc(OC)c(C(=O)N[C@@H]2CCN(Cc3ccccc3)[C@H]2C)cc1Cl`, the AC50 result is “inactive”.
